Unmarked numbers belong to inactive results. The call rests on the fitted dose curve.
On the % scale 0 is the no-effect control and ±100 the full control effect.

The target of this assay is Acetylcholinesterase (Homo sapiens) (UniProt P22303). As to the kind of experiment: Acetylcholinesterase (AChE) small molecule antagonists: enzyme-based qHTS assay with human liver microsomes (AID 1347399). Further: nearly all actives have a fitted effect of over 60% in size. The note with it: Potency: qHTS inhibition; outcome: qHTS inhibition; series mostly up to 115 µM; activity change, negative = inhibition: at the top concentration. From the text: National Center for Advancing Translational Sciences [NCATS]
Sequence of Acetylcholinesterase (Homo sapiens) (P22303 whole entry, looked up): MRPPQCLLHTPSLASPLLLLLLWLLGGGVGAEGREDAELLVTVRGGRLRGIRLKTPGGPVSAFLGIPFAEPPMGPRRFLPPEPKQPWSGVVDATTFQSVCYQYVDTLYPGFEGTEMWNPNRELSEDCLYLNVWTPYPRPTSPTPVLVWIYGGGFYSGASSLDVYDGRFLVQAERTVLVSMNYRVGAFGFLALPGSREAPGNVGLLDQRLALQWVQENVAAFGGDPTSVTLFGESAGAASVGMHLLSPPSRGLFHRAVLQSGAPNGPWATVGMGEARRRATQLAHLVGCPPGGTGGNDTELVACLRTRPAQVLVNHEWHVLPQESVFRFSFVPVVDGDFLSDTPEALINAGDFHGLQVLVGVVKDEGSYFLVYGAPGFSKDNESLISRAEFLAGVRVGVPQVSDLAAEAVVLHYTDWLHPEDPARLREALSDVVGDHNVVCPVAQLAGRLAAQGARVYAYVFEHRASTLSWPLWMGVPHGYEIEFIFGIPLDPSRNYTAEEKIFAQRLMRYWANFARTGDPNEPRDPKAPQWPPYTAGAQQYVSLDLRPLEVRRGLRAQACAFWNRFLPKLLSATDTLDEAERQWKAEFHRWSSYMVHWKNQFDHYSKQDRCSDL
Division of Preclinical Innovation [DPI]
U.S. Environmental Protection Agency [EPA]
National Institutes of Environmental Health Sciences [NIEHS]
National Toxicology Program [NTP]
U.S. Food and Drug Administration [FDA]
Acetylcholinesterase (AChE) is the primary cholinesterase in the body that hydrolyzes a key neurotransmitter, acetylcholine. Inhibition of AChE activity can lead to neurotoxicity. The known inhibitors include organophosphorous pesticides (OP), chemical warfare agents, drugs, and various phytochemicals. Some compounds like OP compounds may need metabolic activation to be active AChE inhibitors. The cytochrome P450 (CYP) superfamily in the human microsomes is responsible for the metabolism of various endogenous and exogenous compounds.
An enzyme-based assay with the recombinant human AChE, human liver microsomes and Amplite Colormetric acetylcholinesterase assay kit (AAT Bioquest, Sunnyvale, CA) was used to evaluate compounds in the Tox21 10K library that need metabolic activation for AChE inhibition. The assay uses 5, 5-dithiobis-(2-nitrobenzoic acid) (DTNB) to quantify the thiocholine produced from the hydrolysis of acetylthiocholine by AChE.
Tox21 Assay Protocol Summary:
For the enzyme-based AChE assay with microsomes addition, a mixture of human AChE (50 mU/mL) and human liver microsomes (0.25 mg/mL, final concentration) in 3 uL/well was dispensed into black, clear-bottom 1536-well plates using a Multidrop Combi dispenser (Thermo Scientific, MA). Then, 23 nL of compound or DMSO (vehicle control) was transferred into the assay plates by a Pintool Station (Wako Automation, CA). Following compound addition, 1 uL of NADPH (0.25 mg/mL, final concentration) was transferred to the assay plate by a Flying Reagent Dispenser (Beckman Coulter, CA). The plates were incubated for 30 min at 37 C and 5% CO2, followed by the addition of 4 uL of colorimetric detection cocktail solution (DTNB, acetylthiocholine) into each well using a Flying Reagent Dispenser (Beckman Coulter, CA) and then 10 min incubation at room temperature.
Background: In qHTS, concentration-response curves come from the screen itself.
On to `O=S(=O)(O)c1ccc(N=Nc2c(O)ccc3ccccc23)cc1`, for which the “activity change, negative = inhibition” value was 5.28%.
For `NC(=O)C1(N2CCCCC2)CCN(CCCN2c3ccccc3CCc3ccc(Cl)cc32)CC1` the value was -0.31% [at 53 µM].
As to `CCCCC/C=C/CC1CC(=O)OC1=O` (stereo not given), the “activity change, negative = inhibition” value is 0.153%.
`CCCCCCOc1ccc(N)cc1`: the “activity change, negative = inhibition” value was 4.46%.
With `COc1ccccc1NC(=O)c1cc2ccccc2cc1O`, the “activity change, negative = inhibition” value was 2%.
`CCCC(=O)C(=O)O`: the “activity change, negative = inhibition” value is -1.02%.
For `c1ccc(C[P+](c2ccccc2)(c2ccccc2)c2ccccc2)cc1`, the “activity change, negative = inhibition” value was -0.486%.
For `Cc1ccc(N)cc1O` the value was 0.291%; for `CCCC=O`, 0.972%; for `CCCOC(=O)c1ccc(N)cc1`, -1.09% [at 53 µM].
For `CCCCN1C=CN(C)C1` the value was 0.0718% [at 23.6 µM]; for `C=C(C)C(=O)OCCC(F)(F)C(F)(F)C(F)(F)C(F)(F)C(F)(F)C(F)(F)F`, 0.146%.
For `CCOC(=O)CC(C)O` (stereo not given) the value was -0.323%; for `CC(C)(C)c1ccccc1`, -0.312%; for `C#CC(O)CCCCC` (stereo not given), 0.5%.
Regarding `CCN1CCCC1CNC(=O)c1cc(S(N)(=O)=O)ccc1OC` (stereo not given), the “activity change, negative = inhibition” value is -1.31%.
For `CCCCCCCCOC(=O)c1cc(O)c(O)c(O)c1` the value was -3.36%; for `CCCCCCCC/C=C\CCCCCCCC(=O)N(CCO)CCO`, 6.89%; for `CNC(C)=O`, -0.182%.
`CCCCCOC(=O)CCCCC`: the “activity change, negative = inhibition” value is -0.243%.
For `CC(=O)c1cccc([N+](=O)[O-])c1` the value was -3.73%.
For `O=C(C(=O)c1ccco1)c1ccco1` the value was -0.424%; for `COc1cccc(OC)c1C(=O)O`, -1.22%.
Take `CN1CCN(c2cc3c(nn2)Oc2ccccc2N3C)CC1`: the activity change, negative = inhibition was 1.76% [at 23.6 µM].
For `O=C(O)CNC(=O)CNC(=O)CNC(=O)CSC(=O)c1ccccc1` the value was -1.3% [at 53 µM]; for `CO[Si](CCCS)(OC)OC`, 0.153%; for `CC1=CC[C@@]23C[C@@H]1C(C)(C)[C@@H]2CC[C@H]3C`, -0.0718%.
In the case of `COc1cc(Cl)c(OC)cc1N`, the “activity change, negative = inhibition” value was -3.96%.
For `CC(C)(C)NSc1nc2ccccc2s1`, the “activity change, negative = inhibition” value was -3.39%.
For `Cc1ccco1` the value was -0.345%; for `O=S(=O)(O)c1ccc(Nc2nc(Nc3ccc(/C=C/c4ccc(Nc5nc(Nc6ccc(S(=O)(=O)O)cc6)nc(N(CCO)CCO)n5)cc4S(=O)(=O)O)c(S(=O)(=O)O)c3)nc(N(CCO)CCO)n2)cc1`, 0.459% [at 53 µM].
Take `CC1(c2ccccc2)OC(C(=O)O)=CC1=O` (stereo not given): the “activity change, negative = inhibition” value was 0.0378% [at 53 µM].
For `N[C@@H](CSCCCO)C(=O)O` the value was -0.67% [at 23.6 µM]; for `NNC(=O)CCCCC(=O)NN`, -1.24%; for `CCCCCCCCc1ccc(S(=O)(=O)O)cc1`, -0.149%.
Turning to `CC(=O)N[C@@H](CCC(=O)O)C(=O)O`, the “activity change, negative = inhibition” value is 1.18% [at 53 µM].
For `Cc1cccc([N+](=O)[O-])c1C(=O)O` the value was -1.68%.
For `CCC(C)(CCC(C)C)C(=O)O` (stereo not given) the value was -0.153%; for `CCN(CC)C(=O)Nc1ccc(OCC(O)CNC(C)(C)C)c(C(C)=O)c1` (stereo not given), -0.764% [at 53 µM].
Turning to `CCCC(=O)OCC`, the “activity change, negative = inhibition” value is -2.5%.

The record behind these values is PubChem BioAssay (Tox21).
